Only some compounds are listed: those with a hit (about 3.5% of all), similar ones and a draw of the others.
FBW7 activator = activators of human E3 ligase FBW7 | Q969H0 | AlphaScreen FBW7–phospho-cyclin E peptide binding, activator screen | normalized activity (activation), % at 26.1 µM | hit rate 0.13% among 650,000 | AID 1259310; in the data active = normalized activity above about 1.9%;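 note: purified mutant Fbw7 with reduced substrate affinity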
GPR151 activ = human GPR151 activation. Q8TDV0. PathHunter beta-arrestin GPR151 cells, luminescence. activation, % at 11.2 µM. hit rate 1% among 650,000; in the data active = activation above about 4.9%;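 note: 0% = median of compound wells and 100% = cells with positive control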
MITF inh = inhibitors of human MITF; O75030; AlphaScreen MITF homodimerization, bead proximity signal; inhibition, % at 2.6 µM; hit rate 0.91% among 650,000; AID 1259374; in the data active = inhibition above about 50%;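 note: 0% = vehicle wells with protein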
Target sequence (O75030 whole entry, looked up): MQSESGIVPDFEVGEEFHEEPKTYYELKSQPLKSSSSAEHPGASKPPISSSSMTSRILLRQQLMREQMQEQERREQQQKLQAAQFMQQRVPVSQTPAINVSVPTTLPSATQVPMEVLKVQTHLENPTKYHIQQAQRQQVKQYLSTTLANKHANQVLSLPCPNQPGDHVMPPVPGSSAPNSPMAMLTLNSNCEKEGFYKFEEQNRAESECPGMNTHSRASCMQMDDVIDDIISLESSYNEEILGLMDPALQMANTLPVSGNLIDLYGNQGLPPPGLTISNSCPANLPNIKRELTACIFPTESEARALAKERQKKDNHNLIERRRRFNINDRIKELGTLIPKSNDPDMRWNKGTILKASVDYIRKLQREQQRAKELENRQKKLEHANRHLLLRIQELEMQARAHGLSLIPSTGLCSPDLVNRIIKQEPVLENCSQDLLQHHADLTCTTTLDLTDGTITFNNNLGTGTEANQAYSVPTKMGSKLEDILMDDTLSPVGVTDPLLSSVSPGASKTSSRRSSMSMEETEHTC
TEAD-YAP block = TEAD-YAP interaction inhibition. HEK-TIYL cells, TEAD-Gal4/YAP UAS-luciferase luminescence. inhibition, % at 9.12 µM. hit rate 1.4% among 640,000; in the data active = inhibition above about 32%;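 note: 0% = median of test compound wells and 100% = reference inhibitor wells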
Active calls of the source: *.

SMILES | FBW7 activator | GPR151 activ | MITF inh | TEAD-YAP block
CN(C)c1ccc(C(=O)Nc2ccccc2F)cc1 | 0.2 | -8.9 | -4.5 | 74.5*
CCOc1ccccc1NC(=O)CSc1nnc(-c2ccc(OC)cc2)n1-n1cccc1 | -0.1 | -0.4 | -6.8 | 41.1*
CS(=O)(=O)Nc1cccc(-c2cnn3c(NCCc4cccnc4)ccnc23)c1 | -0.8 | -0.1 | 4.2 | -14.2
CN(Cc1c(F)cccc1Cl)C(=O)CCl | -0.1 | -1.7 | -3.1 | 42.1*
CCc1ccc(C(=O)N2CCN3C(=O)[C@H]([C@@H](C)OCc4ccccc4)NC(=O)[C@H]3C2)cc1 | 0.2 | -0.1 | -5.3 | -5.4
CC(=O)c1ccc(NC(=O)CSc2nc(C)nc3sc(C)c(C)c23)cc1 | 0.0 | 0.6 | 10.3 | 10.9
COc1cc(OC)cc(C2=NC3(CCCCC3)NC2=O)c1 | 2.1* | 0.9 | -8.2 | 3.5
CCOc1ccc(/C=N/NC(=O)c2cccs2)cc1 | 0.1 | -4.8 | 2.8 | -40.5
CC(=O)c1cccc(Nc2c3c(nc4ccccc24)CCC3)c1 | -0.2 | -0.1 | -4.1 | 55.8*
COc1ccc(CNC(=O)c2cc3c(C)nc4ccccc4c3o2)c(OC)c1 | -0.1 | 0.2 | -8.9 | 34.2*
CCOc1ccc(-c2noc(COc3ccccc3)n2)cc1OC | -0.1 | 0.9 | -0.6 | 7.0
COc1ccc(C(=O)CSc2nc3sc(C)c(C)c3c(=O)[nH]2)cc1C | -0.1 | 0.8 | 3.7 | -3.6
COc1ccc(C(=O)Oc2ccc(/C=N/NC(=O)c3ccccc3)cc2[N+](=O)[O-])cc1 | 0.1 | -4.1 | 13.4 | -15.7
OCCNc1nc(Nc2nccc3ccccc23)nc2c1ncn2-c1ccsc1 | -0.1 | 0.8 | 0.3 | 57.8*
CC(C)(C)NC(=O)c1ccccc1NC(=O)CCc1ccccc1 | -0.1 | 3.1 | 0.9 | -6.7
COc1ccc(C(=O)Nn2c(SCc3ccc(F)cc3)nc3ccccc3c2=O)cc1 | 0.0 | 2.6 | -8.2 | 51.6*
COc1cc(OC)cc(C2=NC3(CCC(C)CC3)NC2=O)c1 (configuration not stated) | 4.2* | -0.6 | -23.0 | 3.6
COc1ccc(C(=O)O/N=C(\N)c2ccccn2)c(OC)c1 | -0.1 | -7.5 | -3.0 | 40.8*
Oc1ccc2cc(Br)ccc2c1Br | 2.1* | -0.1 | 24.1 | -5.6
Cc1cccc(Oc2nc3ccccn3c(=O)c2/C=C(\C#N)C(=O)N2CCOCC2)c1C | 0.6 | -1.4 | 17.7 | 42.0*
COc1ccc(O)c(C2=Nc3ccccc3N=C(c3ccccc3)C2)c1 | 2.1* | 1.7 | 9.7 | -46.1
CCCC(=O)NC(c1ccccc1)c1cc([N+](=O)[O-])c2cccnc2c1O (configuration not stated) | -0.7 | 0.8 | 75.7* | 2.1
COc1cccc(CCNC(=O)c2cn(CCN(C)C)c3cc(-c4cn[nH]c4)ccc23)c1 | -0.1 | -0.5 | 8.1 | -2.8
Oc1ccc(Nc2nccn3c(-c4ccc(F)cc4)cnc23)cc1 | 0.0 | -0.5 | -16.5 | 52.6*
CC(=O)c1cccc(-c2nc(C)cc(Nc3ccc(N4CCOCC4)cc3)n2)c1 | -0.2 | 0.0 | 8.9 | -4.4
SMILES | FBW7 activator | GPR151 activ | MITF inh | TEAD-YAP block
COc1cccc(-n2c(CN3CCSCC3)n[nH]c2=S)c1 | 0.1 | 3.8 | 38.1 | -1.7
COc1cc(OC)c(OC)cc1/C=C1\C(=O)NC(=S)N(c2cccc(F)c2)C1=O | -0.2 | -1.9 | 53.8* | 5.7
O=C(Nc1ccc2c(c1)C(=O)NC2=O)c1cccc(NC(=O)c2ccco2)c1 | 0.0 | 0.9 | 20.7 | 3.2
C/C(=N/NC(=O)Cc1ccccc1)c1ccccc1 | 1.0 | -1.2 | -3.5 | -18.7
Cc1ccc(OC(=O)c2ccc([N+](=O)[O-])cc2)c(-n2nc3ccccc3n2)c1 | -0.1 | -0.7 | 3.8 | -9.7
COc1ccc(CCNc2nnc(Sc3nnnn3-c3ccccc3)s2)cc1OC | -0.1 | 1.2 | 0.6 | 54.2*
Oc1ccc(Nc2nccn3c(-c4ccccc4F)cnc23)cc1 | 0.8 | -1.5 | 10.3 | 82.9*
COC(=O)C1=CN(CC23CC4CC(CC(C4)C2)C3)C=C(C(=O)OC)C1c1ccsc1 | 1.9* | -1.4 | -7.7 | -2.6
CCOc1cccc(/C=N/NC(=O)c2cc(-c3cccc([N+](=O)[O-])c3)n[nH]2)c1O | 0.0 | 0.3 | 41.5 | 60.4*
Cn1ccnc1C1(O)CCN(C(=O)Nc2cccc(F)c2)CC1 | 0.3 | 0.0 | 1.2 | -1.7
CCOC(=O)CSC1=C(C#N)C(c2ccco2)CC(=O)N1 (configuration not stated) | -0.1 | -0.1 | 0.9 | 55.4*
CC(=O)Nc1cccc(-c2cnc3c(N4CCN(C(=O)c5ccco5)CC4)nccn23)c1 | -0.1 | -5.4 | -8.8 | 92.7*
CCOc1ccc(-n2cc(-c3ccccc3)c3c(NCc4ccc5c(c4)OCO5)ncnc32)cc1 | -0.1 | 0.8 | 5.0 | -0.2
Cc1ncn(-c2ccc(Nc3cc(-c4nocc4-c4c(C)n[nH]c4C)ccn3)cc2)n1 | 0.2 | -1.7 | 4.6 | 47.9*
COc1ccc(O)c(/C=N/NC(=O)c2ccc(NC(=O)c3ccccc3Cl)cc2)c1 | 0.0 | 2.2 | 0.6 | 34.1*
O=C(Nc1ccc(F)cc1)/C(Cl)=C/c1ccccc1 | 0.7 | -3.4 | 7.0 | -18.9
CCOc1cccc(C(=O)Nc2ccc3c(c2)OCCO3)c1 | 0.1 | -6.1 | 2.2 | 57.7*
Cc1ccc(NC(=O)C23CCC(C)(C(=O)O2)C3(C)C)c(C)c1 (configuration not stated) | 0.8 | -0.1 | 18.5 | -7.7
CC(=O)c1ccccc1-c1ccc2c(-c3ccc(N4CCNCC4)cc3)[nH]nc2n1 | 0.3 | 1.0 | 3.0 | 4.6
N#Cc1ccccc1Cn1nc(-c2cccc3ncccc23)oc1=O | 0.1 | -0.2 | 13.9 | 52.8*
N#Cc1ccc(C(=O)Nc2nnc(-c3ccccn3)o2)cc1 | -0.2 | -9.5 | 24.2 | -9.8
CCOC(=O)C1=C(c2ccccc2)N=c2s/c(=C\c3cc4c(cc3Br)OCO4)c(=O)n2C1c1ccccc1OC (configuration not stated) | -0.1 | -0.8 | 4.6 | 6.3
COc1ccc(CNc2ccc3ncc(-c4cccc(CO)c4)n3n2)cc1 | -0.1 | -0.7 | -21.5 | 32.8*
CCC(=O)N1CCN(c2ccc(NC(=O)COc3ccc(C(C)(C)C)cc3)cc2)CC1 | -0.1 | -0.5 | 4.9 | 3.6
O=S(=O)(c1ccc(NC(=S)N/N=C/c2ccc(O)c(O)c2)cc1)N1CCOCC1 | -0.2 | -0.2 | -15.3 | 9.6
Cc1ccc(N2C(=O)N(CC(=O)Nc3ccccc3OC(F)F)C(=O)C2C)cc1 (configuration not stated) | 0.2 | 0.8 | 13.1 | -8.1
COc1ccccc1NC(C)C(=O)N/N=C/c1cc([N+](=O)[O-])ccc1O (configuration not stated) | -0.7 | 0.9 | 31.3 | 21.9
CCOC(=O)C/C(C)=N/c1ccnn1-c1ccccc1 | -0.1 | -4.0 | 2.2 | 76.4*

Assay outcomes from PubChem.
